DT40 TDP1 CPT = growth inhibition of DT40 Tdp1-/-;hTDP1 cells with camptothecin (screen for TDP1 inhibitors). 420,000 compounds, 12% hits. chicken DT40 Tdp1-/-;hTDP1 cells + 20 nM CPT, ATP luminescence, 48 h. Potency, µM (series often up to 46.2 µM), for inactives: at the highest dose activity change, negative = growth inhibition, usual class: inhibitors; further: on the % scale 0 is the no-effect control and ±100 the full control effect; nearly all actives have a fitted effect of over 55% in size
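Chicken DT40 Tdp1-/- cells complemented with human TDP1, 400 cells/well, exposed to compounds plus 20 nM camptothecin for at least 48 h at 37 C; viability read as ATP content by CellTiter-Glo luminescence.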
TDP1 block = blocks human tyrosyl-DNA phosphodiesterase 1; recombinant TDP1, AlphaScreen DNA substrate cleavage; Potency, µM (series often up to 130 µM), inactives show at the highest dose activity change, negative = inhibition, usual class: inhibitors; 350,000 compounds, 0.28% hits; further: on the % scale 0 is the no-effect control and ±100 the full control effect; nearly all actives have a fitted effect of over 40% in size
Target sequence (Q9NUW8 whole entry, looked up): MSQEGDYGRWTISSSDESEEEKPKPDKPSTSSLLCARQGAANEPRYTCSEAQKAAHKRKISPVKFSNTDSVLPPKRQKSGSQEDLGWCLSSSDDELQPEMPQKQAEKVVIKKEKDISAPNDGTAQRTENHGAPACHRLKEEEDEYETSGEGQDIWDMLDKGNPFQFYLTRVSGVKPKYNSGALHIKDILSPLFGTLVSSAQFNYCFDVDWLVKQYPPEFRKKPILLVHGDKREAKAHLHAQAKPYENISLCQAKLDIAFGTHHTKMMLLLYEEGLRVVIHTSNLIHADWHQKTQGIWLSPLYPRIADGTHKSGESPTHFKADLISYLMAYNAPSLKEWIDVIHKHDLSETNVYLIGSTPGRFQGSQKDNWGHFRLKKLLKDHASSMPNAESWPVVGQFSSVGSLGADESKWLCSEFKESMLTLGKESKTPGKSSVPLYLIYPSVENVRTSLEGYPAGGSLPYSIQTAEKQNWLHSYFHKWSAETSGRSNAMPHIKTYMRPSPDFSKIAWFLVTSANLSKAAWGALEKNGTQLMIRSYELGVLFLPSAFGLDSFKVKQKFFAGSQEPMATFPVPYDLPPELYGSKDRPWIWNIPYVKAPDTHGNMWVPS
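Steps: enzyme plus compound, 15 min RT; add biotin/phosphotyrosine-FITC oligonucleotide (15 nM final), react 5 min; add donor/acceptor beads (10 ug/ml final), 10 min; read AlphaScreen. Tdp1 at 1 nM final.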
TDP1 cell noCPT = qHTS for Inhibitors of human tyrosyl-DNA phosphodiesterase 1 (TDP1): qHTS in cells in absence of CPT. 420,000 compounds, 15% hits. Potency, µM (titrated, usually from 46.2 µM), without a hit: at the highest dose activity change, negative = growth inhibition, hits mostly inhibitors. AID 686978, 2013. DT40 Tdp1-/- hTDP1 cells, no CPT, ATP luminescence, 48 h; further: on the % scale 0 is the no-effect control and ±100 the full control effect; nearly all actives have a fitted effect of over 55% in size
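Camptothecin absent (DMSO only). Human TDP1-complemented DT40 knockout cells, 400 cells/well, 37 °C for minimum 48 hr; ATP measured via CellTiter-Glo, 30 min dark incubation, luminescence.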
ClpP mod = qHTS Assay for Activators of ClpP. 340,000 compounds, 1.9% hits. purified B. subtilis ClpP, FRET peptide cleavage, 20 min. Potency, µM (highest dose often 57.5 µM), for inactives: at the highest dose activity change, negative = active; active means well fitted falling curve with a large enough effect; inconclusive means small, poorly fitted or top-dose-only effect; inactive means no such curve, though single readings can be large or run the other way; further: the source files actives as falling curves though it sought activators and does not explain the sign; nearly all actives have a fitted effect of over 65% in size
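ClpP 10 microg/mL final, pH 8 Tris/KCl buffer with BSA, glycerol, Tween-20; compound pinned in; FRET-FV substrate; RT 20 min; Ex320/Em430; ΔFRET vs ADEP 5.8 microM, DMSO, no enzyme.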
* hit, by the source's call; u = inconclusive; x = no result shown; [ ] = remark or other dose. This is a sample that favours compounds with a hit; in the whole collection about 17% have one here. Unless noted, the call rests on the fitted dose curve; in most records, active means well fitted curve in the direction sought with a large enough effect; inconclusive means small, poorly fitted or top-dose-only effect, or another doubt; inactive means no such curve, though single readings can be large; an effect the other way counts as inactive or inconclusive. Potency means the concentration at half of the fitted maximal effect.

SMILES	DT40 TDP1 CPT	TDP1 block	TDP1 cell noCPT	ClpP mod
c1cc2c3c(cccc3c1)NC1(CCC3(CC1)Nc1cccc4cccc(c14)N3)N2	9.2µM*	11.4%	13µM*	4.1%
COc1ccc(C(=O)NC(C)c2ccc(-n3ccnc3)cc2)cc1[N+](=O)[O-] (stereo not drawn)	u	7.1%	u	x
CCc1nc2ccc(C(=O)Nc3ccc(OC)c(OC)c3)cn2c1N(CCC(C)C)CCN(C)C	u	x	u	2.5%
Cc1cc(N2CCCC2)nc2ccccc12	u	5.4%	u	u
O=C(CCCn1c(=O)c2cccn2c2cccnc21)NCCc1ccc(Cl)cc1	20.6µM*	2.4%	23.1µM*	-7.5%
O=C(NC(=S)NCCC1=CCCCC1)c1cncc(Br)c1	3.2%	0.0%	-6.7%	3.3%
COC(=O)CSc1nc2sc3c(c2c(=O)n1-c1ccccc1C)CC(C)(C)OC3	x	x	x	8.1%
Cc1ccc(CCNC(=O)c2sc3ncccc3c2-n2c(C)ccc2C)cc1	11.6µM*	10.1%	6.51µM*	-27.0%
COC(=O)c1cc2oc(C)cc2n1CC(=O)Nc1cc(Cl)ccc1OC	u	1.0%	-12.3%	1.2%
COCc1c(C(=O)N2CCCCC2c2cccnc2)cnn1-c1ncc2c(n1)-c1ccccc1CCC2 (stereo not drawn)	-12.2%[9.04 µM]	x	u	x
CN(C)S(=O)(=O)c1cccc(NC(=S)NC(=O)C2CCCCC2)c1	u	5.3%	18.4µM*	0.8%
O=C(CC1N=C2c3ccccc3N=C(SCc3cccc(Cl)c3)N2C1=O)NC1CCCCC1 (stereo not drawn)	16.4µM*	0.5%	18.4µM*	35.5µM*
CC12CCC(=O)N1C(C(=O)NCCN1C(=O)S/C(=C\c3ccc(F)cc3)C1=O)CS2 (stereo not drawn)	u	x	u	0.5%
CN(C)c1nc(-c2ccccn2)nnc1-c1ccccc1	10.3µM*	9.6%	14.6µM*	-0.9%
CCOc1ccc2nc(NC(=O)Cc3cccs3)sc2c1	18.4µM*	0.0%	u	-4.2%
CC(=O)Nc1cccc(-c2ccnc3c2CC(C(=O)NCc2ccncc2)O3)c1 (stereo not drawn)	-5.5%	x	-19.5%	u
Cc1ccc(C)c(N2CCN(C(=S)Nc3ccc4nc(N5CCOCC5)cc(C)c4c3)CC2)c1	-11.5%	5.8%	u	x
Cc1cc(C)c2nc(NNC(=O)c3ccc(S(=O)(=O)N4CCc5ccccc5C4)cc3)sc2c1	5.17µM*	0.0%	4.61µM*	-1.8%
CCc1noc2c1/C(=N\O)CC(c1ccccc1)C2 (stereo not drawn)	u	4.8%	16.4µM*	-4.2%
CCc1ccc(NC(=O)Cn2c(=O)n(CCC(=O)N3CCc4ccccc4C3)c(=O)c3ccccc32)cc1	-8.2%	2.7%	1.2%	-13.7%
CC(C)(C)N1CC(C(=O)Nc2ccc(S(=O)(=O)N3CCCCC3)cc2)CC1=O (stereo not drawn)	u	-14.3%	1.64µM*	x
CCCCCCNS(=O)(=O)c1ccc(NC(=O)C2CCCO2)cc1 (stereo not drawn)	9.2µM*	5.1%	10.3µM*	0.9%
O=C(O)c1cccc(-n2cccc2/C=C2/NC(=O)N(c3ccc(Cl)cc3)C2=O)c1	-23.6%	0.0398µM*	-8.6%	x
Cc1cc(C)c(-n2c(C)cc(/C=C3/NC(=O)NC3=O)c2C)c(C)c1	u	7.8%	14.6µM*	-17.5%
CC(C)(CO)NC(=O)CC1C(=O)NCCN1Cc1ccc(-c2ccccc2)cc1 (stereo not drawn)	20.8%	-7.2%	u	x
SMILES	DT40 TDP1 CPT	TDP1 block	TDP1 cell noCPT	ClpP mod
O=C(NNC(=O)C1CCC1)c1ccc(Br)cc1	9.8%	x	-0.5%	x
CCN(c1ccc(C)cc1)S(=O)(=O)c1nnc(NC(=O)c2cccs2)s1	u	0.0%	u	-6.6%
COCCCNC(=O)CCCn1c(=O)c2cccn2c2cccnc21	0.2%	2.6%	-9.7%	4.5%
O=C(N/N=C/c1ccco1)c1cc(-c2ccc(Cl)cc2)n[nH]1	10.1%	-5.2%	-10.1%	x
CCOc1ccc2[nH]c(=O)c(CN(Cc3ccc(F)cc3)C(=O)N3CCCC3)cc2c1	u	-2.1%	u	-14.1%
CN1/C(=C\C(=O)c2cccc(S(=O)(=O)N3CCCCC3)c2)C(C)(C)c2ccccc21	u	-2.2%	u	-2.7%
